The panel holds about 83,000 compounds, 20% with a hit somewhere; the sample as a whole holds those more often.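 Assay: single dose, 48 h. Readout: percent growth (0 = no net growth; negative = cell death). Active: <10.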 Unmarked numbers belong to inactive results. The source made the active and inactive calls.

The test relates to HL-60(TB) leukemia. In words: NCI-60 one-dose screen, 48 h (100 = growth as untreated, 0 = no growth, -100 = all killed). The note with it: 10 µM unless noted.
Turning to `CCCCc1nc(Cl)c(C2CC(c3ccc(S(N)(=O)=O)cc3)=NN2c2ccc(C#N)cc2)[nH]1` (centres undefined), the growth was 92.7%.

Regarding `C=C(C)[C@@H]1CC=C2c3sc(-c4ccc(C)cc4)nc3C[C@@H](C)[C@]2(C)C1`, the growth was 102%.

Regarding `O=C(/C(=C/c1ccc([N+](=O)[O-])cc1)SCc1ccccc1)c1ccc(Cl)cc1`, the growth was 74.4%.

For the compound `C#CCOC(=O)Nc1ccccc1`, the growth is 99.7%.

In the case of `CCC(=O)Oc1cc(Cl)c(Cl)cc1Cl`, the growth was 106%.

Turning to `CC(=O)[C@H]1CC[C@]2(C)[C@@H]1CC[C@@H]1[C@@]3(C)CC(CCC#N)(CCC#N)C(=O)C(C)(C)[C@@H]3CC[C@]12C`, the growth is 103%.

`OC(COCc1ccccc1)COCc1ccccc1`: the growth was 91.8%.

On to `COc1cc(C2NC(c3cc(OC)c(OC)c(OC)c3)C(C#N)(C#N)C2(C#N)C#N)cc(OC)c1OC` (centres undefined), for which the growth was 89.3%.

On to `CN(C)Cc1cn(-c2ncc(-c3ccc(C(F)(F)F)cc3)c(NC3CCCCCC3)n2)nn1`, for which the growth is 83.3%.

Consider `Cc1cccc(Cl)c1NC(=O)c1cnc(Nc2cc(N3CCOCC3)cc(S(C)(=O)=O)c2)s1`, for which the growth was 110%.

With `O=C(NC1CCN(Cc2ccccc2)CC1)c1cc(-c2ccncc2)nc2ccc(Cl)cc12`, the growth was 15.2%.

Consider `CN1C(=O)/C(=C/c2ccc(C(=O)Nc3ncc(Cc4cccc(C(F)(F)F)c4)s3)cc2)SC1=S`, for which the growth was 43.3%.

With `CCN1CCN(CCNc2nccc(-c3c(-c4ccc(F)c(OC)c4)nc4sccn34)n2)S1(=O)=O`, the growth was 89.1%.

As for `N#C/C(=C\c1ccc(C#N)cc1)C(=O)c1ccccc1`, the growth was 92.7%.

Consider `O=C(/C=C/c1ccc(Cl)cc1)c1ccc(Nc2ccnc3cc(Cl)ccc23)cc1`, for which the growth is 23.2%.

As for `COc1cccc(-c2nnc(COc3ccc(-c4nc5ccccc5[nH]4)cc3OC)o2)c1`, the growth is 103%.

In the case of `Oc1ccc(-c2[nH]c3ccccc3c2-c2nc3ccccc3o2)cc1`, the growth was 80.8%.

For the compound `COc1cccc(C(=O)O)c1OC`, the growth was 106%.

As to `CC(=O)c1ccc(-n2c(-c3cc(-c4ccsc4)n[nH]3)n[nH]c2=S)cc1`, the growth is 112%.

In the case of `O=c1oc2ccc(F)cc2c(=O)n1-c1ccc(Cl)cc1F`, the growth was -45.3% (active).

`Nc1nccc(OCCO)n1`: the growth is 88.5%.

With `Nc1nonc1-c1nc2ccccc2n1CC(=O)Nc1ccc2c(c1)COC2=O`, the growth was 100%.

Turning to `Nc1c(C(=O)Nc2ccccc2F)sc2nc3c(cc12)C(=O)CCC3`, the growth is 33.9%.

For `O=C(c1c[nH]c2ccccc12)c1n[nH]c(=S)n1-c1ccc([N+](=O)[O-])cc1`, the growth was 61.4%.

For the compound `C/C(=C(\c1ccc(OCCN2CCCCCC2)cc1)c1ccc(OC(=O)c2ccccc2)cc1)c1ccc(Cl)cc1`, the growth was 13.8%.

With `Nc1nc2c(c3ncccc13)C(c1ccccc1)Cc1ncccc1-2` (centres undefined), the growth is 65.9%.

`O=P(O)(O)OCC1OC(n2cnc3c(NCc4ccccc4)ncnc32)C(O)C1O` (centres undefined): the growth was 26.8%.

As to `c1nc2ccc(-c3cc4ccc5[nH]ncc5c4c4c3CCCC4)cc2[nH]1`, the growth is 30.9%.

Turning to `CCOC(=O)Nc1ccc2c(c1)C(=O)N(CC)c1ccccc1O2`, the growth is -17% (active).

Consider `O=[N+]([O-])c1ccc(-c2noc(-c3cccs3)n2)cc1`, for which the growth was 70.1%.

As to `O=C1C(Cl)=C(Cl)C(=O)c2c1nc1n2CCCC1`, the growth is 74.8%.

`CC1=C(NCCN2CCCC2)C(=O)c2c(OCc3cccc(Cl)c3)cccc2C1=O`: the growth was 94.1%.

For the compound `CCN(CC)c1cc2oc3cc(N)cc(=N)c-3nc2cc1C`, the growth is -15.2% (active).

In the case of `CC(C)=CCC[C@](C)(O)C1CC[C@]2(C)[C@@H]1CC[C@@H]1[C@@]3(C)CC/C(=N\OCCC#N)C(C)(C)[C@@H]3CC[C@]12C` (some centres undefined), the growth is 69.3%.

In the case of `CC12O[C@H](C[C@@H](OC(=O)CCC(=O)O)[C@H]1O)n1c3ccccc3c3c4c(c5c6ccccc6n2c5c31)C(=O)NC4=O`, the growth was 66.7%.

As to `Cc1ccc(S(=O)(=O)Oc2cc(OS(=O)(=O)c3ccc(C)cc3)cc(OS(=O)(=O)c3ccc(C)cc3)c2)cc1`, the growth was 107%.

For the compound `CCOC(=O)c1c(/N=C2\SC(=O)/C(=C\C(=O)OC)N2NC)sc2c1CCN(C(=O)OCC)C2`, the growth is 108%.

With `CCCCCSc1ccc2nc(NC(=O)OCC)sc2c1`, the growth was 4.55% (active).

Consider `O=COCCCc1ccccc1`, for which the growth is 106%.

Values taken from PubChem BioAssay (NCI).
